The values below come from PubChem BioAssay.

Activity calls are given as the source filed them.

A short description of test [1]: binders of probe aFSTL3 on microarray, primary screen, stem cell growth factor project, biochemical, small-molecule microarray, fluorescence 635/667 (AID 1064).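 Also: measures binding of the biotinylated anti-FSTL3 antibody to printed compounds.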 Conditions: higher = more signal.
The nature of test [2]: binders from COS7 lysate, DM2A8 probe, primary screen, torsin A project, cell lysate, small-molecule microarray, fluorescence 635/667 (AID 1065). The following applies: higher = more signal, COS7 lysate expressing mutant human TOR1A.
The nature of test [3]: binders of probe aFGF2 on microarray, primary screen, stem cell growth factor project, biochemical, small-molecule microarray, fluorescence 635/667 (AID 1067).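 Also: measures binding of biotinylated aFGF2 protein to printed compounds on slides; z-score merges feature fluorescence and signal-to-noise across triplicate slides.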 Conditions: higher = more signal.
Test [4] can be described thus: binders of probe aFGF10 on microarray, primary screen, stem cell growth factor project, biochemical, small-molecule microarray, fluorescence 635/667 (AID 1071).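 Also: score merges 667 nm spot intensity and signal to noise from triplicate slides.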 Conditions: higher = more signal.
Test [5] deals with Neurogenic locus notch homolog protein 2 (Homo sapiens) (UniProt Q04721). As to the kind of experiment: Notch2 binders on small-molecule microarrays, primary screen, biochemical, small-molecule microarray, 635 nm fluorescence, stem cell growth factors (AID 1073). The following applies: Notch2 binding, higher = more signal.
The target in test [6] is Pro-neuregulin-1, membrane-bound isoform (Homo sapiens) (UniProt Q02297). As to the kind of experiment: NRG1 binders on small-molecule microarrays, primary screen, psychiatric disease protein project, biochemical, small-molecule microarray, fluorescence 635/667 (AID 1075).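 Also: score combines 667 nm spot fluorescence with signal to noise.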 Conditions: NRG1 binding, 635 nm fluorescence, higher = more signal.
Test [7] relates to Neuregulin-1 EGF-like domain. As to the kind of experiment: binders of neuregulin-1 EGF-like domain, primary screen, biochemical, small-molecule microarray, 635 nm fluorescence (AID 1081).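 Also: binding of the protein to compounds printed on small-molecule microarray slides.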 Conditions: small-molecule microarray binding, higher = more signal.
The nature of test [8]: FRG1 promoter luciferase signal modulators, primary screen, FRG1 inhibition for FSHD, cell-based, C2C12 myotubes, firefly/Renilla luciferase, luminescence (AID 1084). Conditions: higher = more signal, called active from +8 up or from −8 down.
A short description of test [9]: binders of probe aFST on microarray, primary screen, stem cell growth factor project, biochemical, small-molecule microarray, fluorescence 635/667 (AID 1086).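 Also: score merges 667 nm fluorescence with signal-to-noise of each printed compound spot.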 The following applies: higher = more signal.
The nature of test [10]: binders of probe aHhip on microarray, primary screen, stem cell growth factor project, biochemical, small-molecule microarray, fluorescence 635/667 (AID 1087).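 Also: score merges spot fluorescence at 667nm with spot signal to noise ratio.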 Conditions: higher = more signal.

Sequence of Pro-neuregulin-1, membrane-bound isoform (Homo sapiens) (Q02297 whole entry, looked up, the tested form may be a part, canonical isoform): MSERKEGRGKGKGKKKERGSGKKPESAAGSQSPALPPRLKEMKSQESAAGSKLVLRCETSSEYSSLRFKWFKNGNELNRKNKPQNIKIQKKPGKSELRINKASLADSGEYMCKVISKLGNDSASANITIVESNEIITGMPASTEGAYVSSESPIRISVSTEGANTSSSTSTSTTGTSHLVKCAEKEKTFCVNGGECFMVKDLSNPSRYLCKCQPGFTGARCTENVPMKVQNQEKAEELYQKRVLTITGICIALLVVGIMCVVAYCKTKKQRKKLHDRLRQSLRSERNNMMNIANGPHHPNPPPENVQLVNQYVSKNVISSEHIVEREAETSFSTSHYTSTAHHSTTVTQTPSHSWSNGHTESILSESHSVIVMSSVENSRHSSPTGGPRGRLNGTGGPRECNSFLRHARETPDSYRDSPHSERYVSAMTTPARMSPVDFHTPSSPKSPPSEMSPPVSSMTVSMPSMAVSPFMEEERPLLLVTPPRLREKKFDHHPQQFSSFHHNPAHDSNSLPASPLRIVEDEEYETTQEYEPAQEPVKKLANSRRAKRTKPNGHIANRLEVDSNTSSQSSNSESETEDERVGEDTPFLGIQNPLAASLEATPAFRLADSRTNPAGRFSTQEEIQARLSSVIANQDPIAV
Sequence of Neurogenic locus notch homolog protein 2 (Homo sapiens) (Q04721 whole entry, looked up, canonical isoform): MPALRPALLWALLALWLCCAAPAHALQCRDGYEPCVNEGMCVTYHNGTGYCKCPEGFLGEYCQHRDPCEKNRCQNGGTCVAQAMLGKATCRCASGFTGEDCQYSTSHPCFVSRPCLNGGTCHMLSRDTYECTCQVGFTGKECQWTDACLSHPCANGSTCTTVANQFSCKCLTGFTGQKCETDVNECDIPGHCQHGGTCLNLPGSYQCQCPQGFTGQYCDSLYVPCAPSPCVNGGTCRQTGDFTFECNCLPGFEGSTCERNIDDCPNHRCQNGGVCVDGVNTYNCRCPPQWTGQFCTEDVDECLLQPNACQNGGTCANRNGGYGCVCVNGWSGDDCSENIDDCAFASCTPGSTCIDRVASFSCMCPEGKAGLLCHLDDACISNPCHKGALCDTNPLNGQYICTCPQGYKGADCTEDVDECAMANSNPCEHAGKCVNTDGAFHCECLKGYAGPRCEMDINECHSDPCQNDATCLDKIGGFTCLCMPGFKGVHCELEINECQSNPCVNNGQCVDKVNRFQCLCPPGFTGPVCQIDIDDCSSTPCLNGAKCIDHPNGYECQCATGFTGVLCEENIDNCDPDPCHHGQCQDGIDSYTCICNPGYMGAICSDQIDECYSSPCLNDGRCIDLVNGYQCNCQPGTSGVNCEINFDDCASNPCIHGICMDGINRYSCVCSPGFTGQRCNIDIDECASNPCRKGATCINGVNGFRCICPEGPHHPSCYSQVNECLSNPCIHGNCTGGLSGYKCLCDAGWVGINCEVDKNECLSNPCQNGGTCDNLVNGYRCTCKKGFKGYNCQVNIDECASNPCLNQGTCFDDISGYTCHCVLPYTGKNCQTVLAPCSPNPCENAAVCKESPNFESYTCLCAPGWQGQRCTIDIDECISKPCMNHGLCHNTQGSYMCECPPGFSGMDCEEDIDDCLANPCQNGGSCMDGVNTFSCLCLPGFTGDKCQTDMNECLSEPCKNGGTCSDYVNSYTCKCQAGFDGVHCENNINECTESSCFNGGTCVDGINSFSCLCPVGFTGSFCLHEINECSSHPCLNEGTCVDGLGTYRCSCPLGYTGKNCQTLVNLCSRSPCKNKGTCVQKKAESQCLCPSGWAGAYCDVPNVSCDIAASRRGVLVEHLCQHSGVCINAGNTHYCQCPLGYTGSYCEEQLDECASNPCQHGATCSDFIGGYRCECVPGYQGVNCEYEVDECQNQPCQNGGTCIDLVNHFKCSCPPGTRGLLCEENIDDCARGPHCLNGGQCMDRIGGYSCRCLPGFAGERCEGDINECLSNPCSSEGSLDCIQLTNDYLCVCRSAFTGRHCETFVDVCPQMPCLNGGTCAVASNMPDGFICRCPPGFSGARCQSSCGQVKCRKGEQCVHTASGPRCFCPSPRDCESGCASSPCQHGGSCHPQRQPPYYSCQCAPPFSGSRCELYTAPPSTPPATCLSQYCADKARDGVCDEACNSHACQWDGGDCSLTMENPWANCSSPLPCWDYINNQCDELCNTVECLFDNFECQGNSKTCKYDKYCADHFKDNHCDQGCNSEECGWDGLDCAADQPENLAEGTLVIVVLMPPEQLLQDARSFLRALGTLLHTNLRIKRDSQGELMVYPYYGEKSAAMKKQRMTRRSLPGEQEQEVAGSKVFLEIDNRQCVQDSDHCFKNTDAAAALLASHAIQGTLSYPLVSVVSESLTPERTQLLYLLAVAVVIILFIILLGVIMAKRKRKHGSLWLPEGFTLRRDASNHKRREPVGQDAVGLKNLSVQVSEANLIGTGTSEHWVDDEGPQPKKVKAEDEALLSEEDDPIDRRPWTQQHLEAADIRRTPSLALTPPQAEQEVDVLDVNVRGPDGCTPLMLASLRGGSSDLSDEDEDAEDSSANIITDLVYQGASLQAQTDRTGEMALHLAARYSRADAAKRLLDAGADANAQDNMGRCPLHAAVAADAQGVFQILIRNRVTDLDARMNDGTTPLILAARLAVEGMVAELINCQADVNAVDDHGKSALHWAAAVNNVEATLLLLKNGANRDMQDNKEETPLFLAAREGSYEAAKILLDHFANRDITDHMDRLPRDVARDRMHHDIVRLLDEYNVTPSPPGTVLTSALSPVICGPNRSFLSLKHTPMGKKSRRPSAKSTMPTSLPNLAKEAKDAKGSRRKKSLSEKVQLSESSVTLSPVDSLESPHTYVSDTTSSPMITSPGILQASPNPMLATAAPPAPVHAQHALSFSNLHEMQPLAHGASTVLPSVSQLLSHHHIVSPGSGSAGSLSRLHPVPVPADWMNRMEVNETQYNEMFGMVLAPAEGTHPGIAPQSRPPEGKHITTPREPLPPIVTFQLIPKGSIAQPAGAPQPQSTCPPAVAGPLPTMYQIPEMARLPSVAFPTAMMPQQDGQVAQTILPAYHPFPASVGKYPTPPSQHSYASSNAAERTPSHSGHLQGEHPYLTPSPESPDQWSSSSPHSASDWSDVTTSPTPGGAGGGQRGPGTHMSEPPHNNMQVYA

Turning to `C#CCN1[C@@H](Cc2ccc(O)cc2)C(=O)O[C@H](Cc2ccccc2)[C@@H]1/C=C/C1CC1`, the composite z-score is -0.353 in [1]; 0.336 in [2]; -0.142 in [3]; 0.199 in test [4]; -0.586 in [5]; -0.37 in test [6]. The composite z-score in [7] is 0.207; in test [9], 0.0959; in [10], -0.279. Moreover, in test [8], the z-score was -3.33 (inactive).

`COC(=O)[C@]1(CCC(=O)OC(C)(C)C)N=C(c2ccc(OCCCO)cc2)O[C@@H]1c1ccccc1`: the composite z-score was 1.11 in test [1]; -0.522 in test [2]; 0.0679 in test [3]; -0.87 in [4]; -0.668 in test [5]; 0.791 in test [6]. For the same molecule, the composite z-score in test [7] is 1.14; in test [9], -0.159; in test [10], -0.233. Besides, the z-score in test [8] was -2.62 (inactive).

With `C[N+](C)(C)CCCC[C@@H]1NC(=O)[C@@H]2C[C@H](C(=O)NCCCCCCNC(=O)CS)[C@H](c3ccc(O)cc3)N2C1=O`, the composite z-score was 0.973 in test [1]; -0.951 in test [2]; -0.193 in test [3]; 0.0372 in [4]; -1.41 in [5]; 0.801 in test [6]. For the same molecule, the figures for the composite z-score in test [7], in test [9] and in [10] were 1.47, -0.622 and 0.235, respectively. For the same molecule, in test [8], the z-score is -0.338 (inactive).

Turning to `CCOC(=O)C[C@H]1[C@H](OC(=O)c2ccc(C(=O)c3ccccc3)cc2)[C@@H](NC(=O)c2ccccc2)c2cc(OCCCO)ccc2N1C(=O)c1ccccc1`, the composite z-score in test [1] was -0.481; in test [2], 0.0554; in test [3] it was -0.0376; in test [4] it was 0.683; in test [5] it was 0.783; in [6], 0.636. Further, the composite z-score in test [7] came to 0.935; in [9], 0.204; in test [10], 0.0053. Moreover, in test [8], the z-score is -1.48 (inactive).

`CCC(CC)C(O)C1C=CC2C(=O)N(c3ccccc3)C(=O)C2N1Nc1ccccc1` (stereo not given): the composite z-score in [1] turned out to be 0.525; in [2], 0.814; in [3] it was 0.21; in test [4], 0.974; in test [5], 1.62; in test [6], 1.94. The composite z-score is 1.27 in test [7], 1.42 in test [9] and -0.216 in test [10]. The z-score in test [8] is -1.31 (inactive).

As for `C[N+](C)(C)CCCC[C@@H]1NC(=O)[C@H]2C[C@@H](C(=O)NCCCCCCNC(=O)CS)[C@@H](c3ccc(O)cc3)N2C1=O`, the composite z-score in test [1] was 0.312; in test [2], 2; in [3], -0.131; in test [4], -0.457; in test [5], -1.36; in test [6], 1.7. For the same molecule, the composite z-score in test [7] is 1.41; in [9], -0.39; in [10] it was -0.0994. The z-score in test [8] was -0.395 (inactive).

For `CC(=O)n1cc(C(O)C2C=CC3C(=O)NC(=O)C3N2Nc2ccccn2)c2ccccc21` (stereo not given), the composite z-score in test [1] was 0.125; in test [2], 0.0908; in test [3] it was -0.0583; in test [4] it was 0.122; in [5] it was 0.887; in test [6], 0.298. Moreover, the composite z-score in test [7] is 1.27; in [9] it was 0.221; in [10], -0.179. The z-score in [8] is 1.15 (inactive).

For `C=C(CCCC)/C(=C/C[C@H](OC(=O)c1ccncc1)c1ccc(OCCO)cc1)c1cc(C(=O)OC)ccc1OC`, the composite z-score is -0.126 in test [1]; 0.123 in test [2]; -0.031 in test [3]; 1.15 in test [4]; 0.563 in test [5]; 0.348 in [6]. For the same molecule, the composite z-score in test [7] was 1.01; in test [9], -0.348; in [10] it was -0.195. For the same molecule, the z-score in test [8] is 31.6 (active).

Consider `O=C1OCCC/C=C\[C@H]2OC34C=CCN(c5ccc6ccccc6c5)C(=O)[C@H]3N(CCCCCO)C(=O)[C@@H]4C12` (stereo not given in full), for which the composite z-score in test [1] is 0.149; in [2], -0.763; in test [3] it was -0.195; in test [4], -0.759; in test [5], -0.367; in test [6], -0.634. Moreover, the composite z-score was -0.773 in test [7], -0.602 in test [9] and -0.169 in [10]. In test [8], the z-score was 0.815 (inactive).

With `CC[C@@H]1C=C(C(=O)O)[C@H](c2ccc(C)cc2)N1S(=O)(=O)c1ccc(C)cc1`, the composite z-score was -0.139 in test [1]; 0.719 in test [2]; -0.0246 in test [3]; -0.256 in test [4]; 1.1 in [5]; 0.929 in test [6]. Further, the composite z-score is 1.29 in [7], 0.593 in test [9] and 0.126 in test [10]. Besides, in test [8], the z-score is -0.143 (inactive).

As for `COCCCNC(=O)[C@@]1(Sc2ccc(C)cc2)CC(=O)N(Cc2ccccc2Cl)[C@@H]1c1ccc(CO)cc1`, the composite z-score in [1] is 0.59; in test [2], 2.15; in test [3] it was -0.119; in test [4], 0.429; in test [5] it was 0.307; in test [6], 1.14. The results for the composite z-score in [7], in [9] and in test [10] were 0.938, 0.393 and -0.0645, respectively. Further, the z-score in test [8] was -2.45 (inactive).

Consider `O=C(NCCN1CCOCC1)[C@@H]1c2ccccc2C(=O)N(Cc2cc(C(F)(F)F)cc(C(F)(F)F)c2)[C@H]1c1ccc(CO)cc1`, for which the composite z-score in [1] is 0.284; in [2], 0.183; in test [3], -0.116; in test [4] it was -0.214; in [5] it was -1.28; in test [6], 1.27. The composite z-score in test [7] is 1.25; in test [9], 0.0794; in test [10], -0.0994. Besides, in test [8], the z-score is 0.0006 (inactive).

`COc1ccc(C(=O)Nc2cccc(CN3C(=O)[C@]4(O[C@H](CCn5cc(CCO)nn5)[C@@H]([Si](C)(C)c5ccc(OC)cc5)[C@@H]4C)c4ccccc43)c2)cc1`: the composite z-score was 0.287 in test [1]; -0.161 in [2]; -0.116 in test [3]; -0.13 in [4]; 0.91 in test [5]; 0.654 in test [6]. Also, the composite z-score is 1.04 in test [7], 0.372 in test [9] and -0.137 in [10]. In addition, the z-score in [8] is -2.91 (inactive).

As for `C=CCOC(=O)[C@H]1[C@@H]2C(=O)O[C@@H](c3ccccc3)[C@@H](c3ccccc3)N2[C@@H](c2ccc(OCCOC(=O)[C@H]3C[C@H]4C(=O)N[C@@H](CCCCN(C)C)C(=O)N4[C@H]3c3cccc(OCCO)c3)cc2)[C@]12C(=O)Nc1ccc(I)cc12`, the composite z-score in [1] is -0.756; in test [2] it was 0.67; in test [3] it was -0.0659; in test [4], 0.527; in test [5] it was 0.914; in [6], 0.605. For the same molecule, the composite z-score in test [7] is 1.3; in [9], 0.405; in test [10], -0.179. Besides, the z-score in test [8] is 0.0721 (inactive).

Turning to `O=C1C2C=CC(C(O)C=Cc3ccc([N+](=O)[O-])cc3)N(n3cnnc3)C2C(=O)N1Cc1ccccc1` (stereo not given), the composite z-score is 0.246 in test [1]; 1.31 in test [2]; 0.0575 in [3]; 0.375 in [4]; 1.27 in [5]; 1.77 in [6]. Besides, the composite z-score was 1.19 in [7], 1.09 in test [9] and -0.226 in test [10]. For the same molecule, the z-score in [8] is 0.422 (inactive).

With `CC#CC(=O)Oc1ccc(Br)cc1C=CC(=O)OCC`, the composite z-score in [1] was 0.559; in test [2] it was -0.422; in [3], -0.0304; in test [4], 0.0178; in test [5] it was -0.497; in test [6], 0.334. Besides, the composite z-score was found to be 1.34 in [7], 0.375 in test [9] and 0.095 in [10]. In addition, the z-score in test [8] was 0.128 (inactive).

Regarding `CCCCC(=C=CC[C@@H](O)c1cccc(OCCO)c1)C[C@@H](O)c1ccccn1`, the composite z-score is -0.528 in [1]; 0.775 in test [2]; -0.0771 in test [3]; 0.702 in test [4]; 0.0548 in test [5]; 0.23 in [6]. The composite z-score in test [7] was 1.12; in [9] it was 0.381; in test [10] it was -0.0618. For the same molecule, the z-score in [8] is 1.36 (inactive).

On to `O=C(NCc1ccccc1)[C@@H]1c2ccccc2C(=O)N(C2Cc3ccccc3C2)[C@H]1c1ccc(CO)cc1`, for which the composite z-score in test [1] was determined as 0.335; in test [2], 0.0455; in [3], 0.0017; in test [4], 0.526; in [5], 0.501; in test [6] it was 1.02. For the same molecule, the composite z-score was 0.971 in test [7], 0.435 in [9] and -0.181 in test [10]. In addition, the z-score in test [8] is -2.38 (inactive).

In the case of `C=CCC(OC(C)=O)[C@@H]1[C@@H](N(Cc2ccc(-c3cccc(C(F)(F)F)c3)o2)C(=O)c2cccc3ccccc23)c2cc(OCCCO)ccc2N1C(=O)Cc1ccc2ccccc2c1` (stereo not given in full), the composite z-score in test [1] was -0.0817; in test [2], -0.261; in test [3] it was -0.152; in test [4], 0.2; in [5] it was -0.35; in test [6], 0.376. In addition, the composite z-score is 0.109 in test [7], 0.214 in test [9] and -0.199 in [10]. Besides, the z-score in [8] was 0.3 (inactive).

With `C#CCN1[C@H](/C=C/C2CC2)[C@H](Cc2ccccc2)OC(=O)[C@@H]1Cc1ccccc1`, the composite z-score in [1] was -0.413; in test [2], 0.241; in test [3], -0.144; in [4], -0.0377; in [5], -0.343; in [6], 0.153. Also, the composite z-score in test [7] is 0.524; in [9], -0.0168; in [10], 0.0373. In test [8], the z-score is -4.01 (inactive).

Take `Cc1ccc(C2C3C(=O)CC4C(=O)N(c5ccccc5)C(=O)C4C3CN2S(=O)(=O)c2ccc(C)cc2)cc1` (stereo not given): the composite z-score in [1] was 0.469; in test [2], 0.204; in [3], 0.292; in test [4] it was 0.59; in test [5], 1.57; in [6], 1.25. In addition, the composite z-score is 1.32 in test [7], 1.58 in [9] and 0.365 in [10]. Also, in test [8], the z-score was 0.0035 (inactive).
